An excerpt weighted towards active compounds, which were near 0.88% of everything screened.
ERG Ets-DNA blk = ERG Ets/DNA interaction inhibition; P11308; Potency, µM (series often up to 76.9 µM), for the others: at the top dose FP activity, negative = inhibition, most hits filed as inhibitors; hit rate 0.028% among 370,000; fluorescence polarization, His-ERG Ets domain / labelled DNA; AID 624246; active = well fitted inhibition curve with a large enough effect in the polarisation, with a control signal flat; inconclusive = small, poorly fitted or top-dose-only effect, or effect the other way, or a change in a side signal; inactive = no such curve, though single readings can be large or run the other way; the % refers to the polarisation;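 note: polarization taken with two DNA probes labelled with fluorescein and Texas red; % of control where 0% means no effect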
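His-tagged ERG Ets domain (1 uM in the protein solution; 300mM KCl, 50mM Tris-HCl, 1mM EDTA, 1mM DTT, pH 7.5) received compound, then a probe mix of 5 nM fluorescein-DNA and 100nM Texas-615-DNA. Fluorescence polarization was read for both dyes.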
WRN helicase inh-1 = inhibitors of human WRN helicase; WRN helicase unwinding, fluorescent forked duplex, kinetic; hit rate 0.46% among 360,000; Q14191; Potency, µM (highest dose often 114 µM), without a hit: at the highest dose activity change, negative = inhibition, usual class: inhibitors; note: % is set by controls: 0 for no effect and ±100 for the full control effect; nearly all actives have a fitted effect of over 55% in size
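Screening of the MLSMR collection measured strand separation of a quenched forked DNA duplex (100 nM) by 20 nM WRN with 2 mM ATP, all final. Compounds were preincubated with enzyme 15 min at room temperature.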
RECQ1 helicase = blocks DNA unwinding by human RECQ1 | P46063 | RECQ1 DNA unwinding, red fluorescence kinetic read | Potency, µM (doses to about 57.3 µM), for inactives: at the highest dose activity, negative = inhibition, actives largely listed as inhibitors | hit rate 0.54% among 240,000 | AID 2549;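 note: plate controls were vehicle for no effect and no enzyme for full effect; nearly all actives have a fitted effect of over 30% in size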
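50 nM RECQ1T1 preincubated 15 min with compound in Tris pH 8.0 buffer with MgCl2, DTT, Tween-20 and 2.5 ug/ml poly(dI-dC); started with 200 nM TAMRA/BHQ-2 forked duplex and 2 mM ATP. Unwinding read as fluorescence (525/598 nm), two reads 2 h apart.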
BLM helicase inh-1 = Bloom syndrome helicase (human) inhibition; P54132; recombinant BLM DNA unwinding, fluorescence dequenching; Potency, µM (top dose mostly 56.1 µM), for inactives: at the highest dose activity change, negative = inhibition, most hits filed as inhibitors; hit rate 0.2% among 350,000; AID 2528;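 note: plate controls were vehicle for no effect and no enzyme for full effect; nearly all actives have a fitted effect of over 35% in size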
APE1 inh = blocks human APE1 abasic DNA cleavage; P27695; recombinant APE1, TAMRA/BHQ-2 abasic DNA cleavage fluorescence; Potency, µM (top dose mostly 65.8 µM), for the others: at the highest dose activity change, negative = inhibition, actives largely listed as inhibitors; hit rate 0.35% among 350,000; AID 2517;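 note: plate controls were vehicle for no effect and reference inhibitor for full effect; nearly all actives have a fitted effect of over 55% in size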
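Substrate: short duplex with […] THF abasic site, 5'-TAMRA and 3'-BHQ-2, 50 nM final. APE1 at 0.75 nM, preincubated 15 min RT with compound. Fluorescence increase from first to third read measured activity.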
GCN5L2 inh = inhibitors of human GCN5L2 histone acetyltransferase; Q92830; GCN5L2 HAT assay, ThioGlo1 CoA-SH fluorescence; Potency, µM (top dose mostly 58.9 µM), without a hit: top-dose activity change, negative = inhibition, hits mostly inhibitors; hit rate 0.21% among 390,000; AID 504327; note: % is set by controls: 0 for no effect and ±100 for the full control effect
Target sequence (Q92830 whole entry, looked up): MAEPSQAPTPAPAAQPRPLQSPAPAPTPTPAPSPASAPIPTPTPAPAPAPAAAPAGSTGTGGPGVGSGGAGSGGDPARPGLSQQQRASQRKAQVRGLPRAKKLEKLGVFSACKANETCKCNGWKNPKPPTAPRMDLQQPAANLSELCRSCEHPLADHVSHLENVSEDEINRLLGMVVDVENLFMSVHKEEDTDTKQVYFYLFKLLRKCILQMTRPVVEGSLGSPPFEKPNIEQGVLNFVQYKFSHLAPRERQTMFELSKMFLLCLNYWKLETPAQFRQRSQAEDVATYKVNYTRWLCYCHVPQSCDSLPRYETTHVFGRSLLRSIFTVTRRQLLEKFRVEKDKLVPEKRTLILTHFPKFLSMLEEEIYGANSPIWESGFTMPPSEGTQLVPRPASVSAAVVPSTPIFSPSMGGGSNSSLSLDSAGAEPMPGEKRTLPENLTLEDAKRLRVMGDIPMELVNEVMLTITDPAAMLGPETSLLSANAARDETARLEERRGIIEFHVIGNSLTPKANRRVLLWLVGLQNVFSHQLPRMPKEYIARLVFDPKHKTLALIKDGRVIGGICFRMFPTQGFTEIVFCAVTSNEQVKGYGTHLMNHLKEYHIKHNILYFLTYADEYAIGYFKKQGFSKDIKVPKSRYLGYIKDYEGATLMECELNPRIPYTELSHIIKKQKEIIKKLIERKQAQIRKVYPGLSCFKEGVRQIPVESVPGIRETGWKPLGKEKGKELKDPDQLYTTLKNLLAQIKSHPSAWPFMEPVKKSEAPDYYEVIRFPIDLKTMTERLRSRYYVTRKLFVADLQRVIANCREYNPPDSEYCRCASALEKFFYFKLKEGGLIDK
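Compounds, pin-transferred from DMSO stocks, meet 20nM GCN5L2 for 15 min before the reaction begins with H3(1-25) peptide (75uM) and acetyl-CoA (70uM). Thiol-reactive ThioGlo1 reports CoA release over 20 min at room temperature.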
WRN helicase inh-2 = WRN helicase inhibition, cherry-pick retest | shares compounds with WRN helicase inh-1 | WRN helicase DNA unwinding, fluorescence kinetic | Potency, µM (highest dose often 57.1 µM), without a hit: top-dose activity, negative = inhibition, most hits filed as inhibitors | hit rate 63% among 610; note: nearly all actives have a fitted effect of over 65% in size
TO displacement = counter-screen for WRN helicase inhibitors: DNA binding; thiazole orange DNA binding displacement, fluorescence; Potency, µM (series often up to 57.1 µM), for the others: at the top dose activity change, negative = inhibition, most hits filed as inhibitors; hit rate 10% among 610; shares compounds with WRN helicase inh-1;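 note: drop in dye fluorescence marks compound binding to DNA; % is set by controls: 0 for no effect and ±100 for the full control effect; nearly all actives have a fitted effect of over 60% in size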
BLM helicase inh-2 = counter-screen for WRN helicase inhibitors: human BLM helicase inhibition; AID 720503; shares compounds with WRN helicase inh-1; Recombinant BLM helicase DNA unwinding, red fluorescence; hit rate 60% among 610; Potency, µM (titrated, usually from 57.1 µM), without a hit: top-dose activity change, negative = inhibition, usual class: inhibitors; note: nearly all actives have a fitted effect of over 60% in size
Active calls of the source: *; i = inactive; ? = inconclusive; nt = no result given; [ ] = dose if it differs, or a comment. Unless noted, calls come from the whole dose curve; as a rule, active = well fitted curve in the direction sought with a large enough effect; inconclusive = small, poorly fitted or top-dose-only effect, or another doubt; inactive = no such curve, though single readings can be large; an effect the other way counts as inactive or inconclusive. Potency is the fitted concentration of half-maximal effect.

SMILES	ERG Ets-DNA blk	WRN helicase inh-1	RECQ1 helicase	BLM helicase inh-1	APE1 inh	GCN5L2 inh	WRN helicase inh-2	TO displacement	BLM helicase inh-2
CSCC[C@H](N)C(=O)N[C@@H](CO)C(=O)N[C@@H](CCCN=C(N)N)C(=O)N1CCC[C@H]1C(=O)N[C@@H](C)C(=O)N[C@@H](CS)C(=O)N1CCC[C@H]1C(=O)N[C@@H](CC(N)=O)C(=O)N[C@@H](CC(=O)O)C(=O)N[C@@H](CCCCN)C(=O)N[C@@H](Cc1ccc(O)cc1)C(=O)N[C@@H](CCC(=O)O)C(=O)O	nt	nt	-3.2%	-2.2%	-4.6%	-12.2%	nt	nt	nt
CCOC(=O)c1c(-c2ccc(F)cc2)csc1NC(=O)CN1C(=O)NC2(CCCCC2C)C1=O (centres undefined)	5.9%	?	i	-2.8%	-0.9%	0.4%	-6.9%	-4.5%	-12.2%
Cc1cccc(C)c1OCC(=O)Nc1c(C(=O)c2ccccc2)oc2ccccc12	5.1%	nt	nt	-7.0%	nt	-6.6%	nt	nt	nt
C=CCn1c(SCC(=O)c2ccc(O)c(O)c2)nnc1-c1ccc(C)cc1	-0.6%	?	nt	nt	-25.6%	-25.9%	19.2µM*	-4.8%	?
CN(C)CCCNc1cc(N2CCN(C3CCCCC3)CC2)c2noc3c2c1C(=O)c1ccccc1-3	-8.7%	nt	nt	35.9%	nt	-2.4%	24.1µM*	212.8%	42.9µM*
O=[N+]([O-])c1cc2c(c3cccnc13)COCO2	nt	?	nt	nt	nt	nt	?	-28.8%	15.2µM*
Cc1ccc(S(=O)(=O)N2CCCCC2)cc1NC(=O)Cc1cccs1	-0.4%	-1.1%	nt	nt	18.4%	-3.0%	nt	nt	nt
Cc1cccc(N=C2NC(=O)/C(=C/C=C/c3ccco3)S2)c1C	1.2%	31.6µM*	-6.2%	?	?	-8.9%	15.2µM*	27.1µM*	8.57µM*
COc1ccc(NC(=O)N2CCc3nc(COc4ccccc4)c4c(c3C2)CO[C@@H](C)C4)cc1	nt	nt	i[11.5 µM]	0.4%[12.4 µM]	-1.4%[12.4 µM]	nt	nt	nt	nt
COc1ccc(-c2oc3ncn4nc(-c5ccccc5Br)nc4c3c2-c2ccc(OC)cc2)cc1	-1.0%	nt	nt	-5.9%	nt	-6.9%	nt	nt	nt
O=C(O)CC(C(=O)O)N1C(=O)/C(=C/C=C/c2ccco2)SC1=S (centres undefined)	40.2%	10µM*	3.98µM*	107.2%	1µM*	-13.5%	3.83µM*	3.83µM*	4.82µM*
Cc1ccc(NC(=O)c2oc3ccccc3c2NC(=O)c2ccc(F)c(F)c2)cc1	7.3%	nt	nt	-9.1%	nt	-4.9%	nt	nt	nt
O=C(Cn1cnc([N+](=O)[O-])c1)Nc1ccc(Cl)cc1Cl	nt	2.8%	nt	nt	nt	nt	nt	nt	nt
O=C(O)Cc1ccc(N=Nc2c(O)c(C(=O)O)cc3ccccc23)cc1	18.5%	25.1µM*	?	-18.4%	?	?	19.2µM*	?	17.1µM*
O=C(NCc1ccccc1)C1Nc2ccc(OC(F)(F)F)cc2C2C=CCC12 (centres undefined)	1.8%	0.9%	nt	nt	nt	nt	nt	nt	nt
O=C(Nc1ccccc1)c1nnsc1S(=O)c1ccc(Cl)cc1 (centres undefined)	6.1%	22.4µM*	7.4%	-4.4%	-4.9%	-13.7%	-20.0%	83.6%	-22.3%
C=CCn1c(SCC(=O)c2ccc(O)c(O)c2)nnc1-c1ccc(OC)cc1	14.9%	28.2µM*	nt	nt	-31.8%	?	17.1µM*	-3.5%	?
O=C(O)CC(C(=O)O)N1C(=O)/C(=C/c2ccc(-c3nc4ccccc4s3)o2)SC1=S (centres undefined)	13.3%	28.2µM*	?	36.1%	3.2%	?	21.5µM*	150.9%	-13.9%
O=[N+]([O-])c1cc2ccccc2c(O)c1O	nt	?	nt	nt	nt	nt	12.1µM*	-9.9%	0.681µM*
C[C@@H]1CCC2C(C)(C)C3CC21CC[C@@]3(C)O (some centres undefined)	nt	nt	1.3%	1.3%	1.6%	nt	nt	nt	nt
O=C1NC2c3c(Cl)sc(Cl)c3C(=O)C2O1 (centres undefined)	nt	2.38µM*	nt	nt	nt	nt	15.2µM*	-18.2%	1.36µM*
COc1cccc(NC(=O)CSc2nc3cc(OC)c(OC)cc3c3nc(-c4ccccc4)nn23)c1	6.3%	nt	nt	-2.3%	nt	0.8%	nt	nt	nt
O=C1Nc2cc(C(=O)N3CCN(c4ccccc4F)CC3)ccc2NC1CSCc1ccccc1F (centres undefined)	nt	nt	nt	-11.7%	-5.3%	?	nt	nt	nt
CCc1ccc(C(=O)c2cn(CC(=O)Nc3ccc(OC)cc3)c3cc4c(cc3c2=O)OCO4)cc1	-8.0%	nt	nt	-11.3%	nt	2.3%	nt	nt	nt
O=C1/C(=C\c2cc([N+](=O)[O-])ccc2O)SC(=S)N1Cc1ccc(Cl)cc1	4.9%	5.97µM*	nt	31.6µM*	?	-13.3%	5.41µM*	20.7%	3.04µM*
N#Cc1c([N+](=O)[O-])cc([N+](=O)[O-])cc1S(=O)(=O)Cc1ccccc1	nt	11.2µM*	nt	nt	-6.9%	14.1µM*	-24.4%	?	-23.8%

Assay outcomes from PubChem.
